Measured values reported in ChEMBL document CHEMBL1157539, “Thousands of chemical starting points for antimalarial lead identification” (Nature, 2010).

These compounds were tested on Plasmodium falciparum (assay: GSK_TCMDC: Inhibition of Plasmodium falciparum 3D7 in whole red blood cells, using parasite LDH activity as an index of growth. Test compounds present at 2uM).
Type: functional

Compound	Inhibition
Cn1cnc2c(SCc3ccccc3OCc3ccccc3)ncnc21	86%
Cc1ccc(F)cc1S(=O)(=O)NCC(C)c1ccc(NC(=O)Nc2cccc(F)c2)cc1 (centres undefined)	95%
CN1CCN(c2ccc(Cl)cc2NC(=O)C2COc3ccccc3O2)CC1 (centres undefined)	99%
N#Cc1cccc(NC(=O)Nc2cccc(-c3cccc(-c4nc5ccccc5[nH]4)c3)c2)c1	100%
CCCc1ccccc1Nc1nc(C)cc(N(CC)CCCN2CCCCC2)n1.O=C(O)C(F)(F)F	98%
CC(=O)Nc1ncc(C(=O)Nc2ccc(-c3cccc(-c4nc5cc(C(F)(F)F)ccc5[nH]4)c3)cc2)s1	100%
COc1ccc(OCCCON)cc1.Cl	98%
COc1ccc(C(=O)Nc2ccc(-c3ccc([N+](=O)[O-])cc3)cc2)cc1CCCN(C)C.Cl	98%
COc1ccc(-c2cc(-c3nc4cc(C(=O)N5CCOCC5)ccc4[nH]3)c(=O)n(C)c2)cc1OC.O=C(O)C(F)(F)F	93%
Cc1cccc2c(/C=C/C(=O)NC3CCC(CCN4CCc5ccc(C#N)cc5CC4)CC3)c[nH]c12.Cl (centres undefined)	91%
Oc1cc(Nc2ccnc3cc(I)ccc23)ccc1F	99%
Cc1cccc2nc(-c3cccc(-c4cccc(NC(=O)Nc5cccc(C#N)c5)c4)c3)[nH]c12	100%
CCCCOc1cc(OC)c2ccccc2c1CCNCCCCNCCc1c(OCCCC)cc(OC)c2ccccc12.CS(=O)(=O)O	82%
Cc1nc(C)c(CC(=O)Nc2ccc(-c3ccc(-c4nc5cc(C(F)(F)F)ccc5[nH]4)s3)cc2)s1	90%
